Measurements from the supplement of paper PMC9262897, “Low-cost anti-mycobacterial drug discovery using engineered E. coli” (Nature Communications, 2022).
Where a name gives a salt, the structure may show the parent alone. ± gives the standard deviation of the averaged measurements.

Tested on: E. coli TESEC Mtb DapB
Assay: growth (OD600 after 10 h); higher = more growth (less inhibition)
Conditions: arabinose induction (level): Low; compound 0.1 mM; raw OD600 reference: median of DMSO wells 0.227, cell-free background 0.041
Procedure: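 TESEC E. coli strains in which the native enzyme is deleted and replaced by arabinose-inducible Mtb Asd, DapB, CysH or TrpD, each grown in its selective medium. Strains were screened against the Prestwick library at 0.1 mM and 1% DMSO in 384-well format at low and high arabinose induction. Growth is read as OD600 after 10 h in triplicate.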

SMILES | growth
CN(C)CCN(Cc1ccc(Cl)cc1)c1ccccn1 [Chloropyramine hydrochloride] | 0.208 ± 0.016
O=C1NCCN1CCN1CCC(c2cn(-c3ccc(F)cc3)c3ccc(Cl)cc23)CC1 [Sertindole] | 0.0562 ± 0.012
O=C1NCC2(CCN(CCc3ccccc3)CC2)O1 [Fenspiride hydrochloride] | 0.253 ± 0.048
CC(C)[C@H]1CC[C@H](C(=O)N[C@H](Cc2ccccc2)C(=O)O)CC1 [Nateglinide] | 0.217 ± 0.06
CCOC(=O)[C@H](CCc1ccccc1)N[C@@H](C)C(=O)N1CCC[C@H]1C(=O)O [Enalapril maleate] | 0.268 ± 0.029
CC1(C)O[C@@H]2[C@@H](CO[C@@]3(COS(N)(=O)=O)OC(C)(C)O[C@@H]23)O1 [Topiramate] | 0.203 ± 0.022
c1ccc2c(c1)CCCc1cc(NCCN3CCOCC3)nnc1-2 | 0.2 ± 0.013
CC[C@@H]1C(=O)OC[C@@H]1Cc1cncn1C [Pilocarpine nitrate] | 0.222 ± 0.023
Cn1ccnc1S [Methimazole] | 0.262 ± 0.04
NC[C@H]1O[C@H](O[C@H]2[C@H](O)[C@@H](O[C@H]3O[C@H](CO)[C@@H](O)[C@H](N)[C@H]3O)[C@H](N)C[C@@H]2N)[C@H](N)C[C@@H]1O [Tobramycin] | 0.0491 ± 0.0037
O=C1C(CC[S+]([O-])c2ccccc2)C(=O)N(c2ccccc2)N1c1ccccc1 (stereo not given) [Sulfinpyrazone] | 0.203 ± 0.023
C=C1/C(=C\C=C2/CCC[C@]3(C)[C@@H]([C@H](C)CCCC(C)C)CC[C@@H]23)C[C@@H](O)C[C@@H]1O [Alfacalcidol] | 0.226 ± 0.018
C[C@H](O)C(=O)Nc1c(I)c(C(=O)NC(CO)CO)c(I)c(C(=O)NC(CO)CO)c1I [Iopamidol] | 0.249 ± 0.028
CCCCNc1cc(C(=O)O)cc(S(N)(=O)=O)c1Oc1ccccc1 [Bumetanide] | 0.215 ± 0.038
CN(C)CCCOc1nn(Cc2ccccc2)c2ccccc12 [Benzydamine hydrochloride] | 0.216 ± 0.051
CCn1nc(C(=O)O)c(=O)c2cc3c(cc21)OCO3 [Cinoxacin] | 0.212 ± 0.0088
CCCCOC(=O)c1ccc(N)cc1 [Butamben] | 0.218 ± 0.07
C#C[C@]1(O)CC[C@H]2[C@@H]3CCC4=CCCC[C@@H]4[C@H]3CC[C@@]21C [Lynestrenol] | 0.198 ± 0.027
CCc1c2c(nc3ccc(OC(=O)N4CCC(N5CCCCC5)CC4)cc13)-c1cc3c(c(=O)n1C2)COC(=O)[C@]3(O)CC [Irinotecan hydrochloride trihydrate] | 0.243 ± 0.0046
CN(C)CCn1nnnc1SCC1=C(C(=O)O)N2C(=O)[C@@H](NC(=O)Cc3csc(N)n3)[C@H]2SC1 [Cefotiam hydrochloride] | 0.195 ± 0.019

SMILES | growth
O=S(=O)(O)c1cc(O)ccc1O [Ethamsylate] | 0.244 ± 0.025
NNC(=O)c1ccncc1 [Isoniazid] | 0.242 ± 0.052
O=C(O)/C=C/c1ccc(Cn2ccnc2)cc1 [Ozagrel hydrochloride] | 0.207 ± 0.023
NCCC[C@H](N)CC(=O)N[C@H]1CNC(=O)[C@H]([C@H]2C[C@H](O)NC(N)=N2)NC(=O)/C(=C/NC(N)=O)NC(=O)[C@H](CO)NC(=O)[C@H](CO)NC1=O [Viomycin sulfate] | 0.226 ± 0.031
CC1CS(=O)(=O)CCN1/N=C/c1ccc([N+](=O)[O-])o1 (stereo not given) [Nifurtimox] | 0.251 ± 0.019
CC(C)C(=O)Nc1ccc([N+](=O)[O-])c(C(F)(F)F)c1 [Flutamide] | 0.218 ± 0.039
Nc1ccc(S(=O)(=O)Nc2cnc3ccccc3n2)cc1 [Sulfaquinoxaline sodium salt] | 0.204 ± 0.022
Cc1cnc(NC(=O)C2=C(O)c3ccccc3S(=O)(=O)N2C)s1 [Meloxicam] | 0.195 ± 0.0074
CCCc1ncc(C[n+]2ccccc2C)c(N)n1 [Amprolium hydrochloride] | 0.228 ± 0.05
COc1cc(C(=O)OCCCN2CCCN(CCCOC(=O)c3cc(OC)c(OC)c(OC)c3)CC2)cc(OC)c1OC [Dilazep dihydrochloride] | 0.211 ± 0.034
CC(C)(O/N=C(\C(=O)N[C@@H]1C(=O)N2C(C(=O)[O-])=C(C[n+]3ccccc3)CS[C@H]12)c1csc(N)n1)C(=O)O [Ceftazidime pentahydrate] | 0.0547 ± 0.0049
O=C(c1ccc(OCCN2CCCCC2)cc1)c1c(-c2ccc(O)cc2)sc2cc(O)ccc12 [Raloxifene hydrochloride] | 0.0509 ± 0.0031
CS(=O)(=O)c1ccc([C@@H](O)[C@@H](CO)NC(=O)C(Cl)Cl)cc1 [Thiamphenicol] | 0.0622 ± 0.0072
CN(C)CC/C=C1\c2ccccc2CSc2ccccc21 [Dosulepin hydrochloride] | 0.202 ± 0.0032
CCOc1nc2cccc(C(=O)O)c2n1Cc1ccc(-c2ccccc2-c2nnn[nH]2)cc1 [Candesartan] | 0.205 ± 0.024
CCc1cc(C(N)=S)ccn1 [Ethionamide] | 0.217 ± 0.027
CN(C)CCCC1(c2ccc(F)cc2)OCc2cc(C#N)ccc21 (stereo not given) [Citalopram Hydrobromide] | 0.211 ± 0.017
Cn1c(=O)c2c(ncn2C)n(C)c1=O [Caffeine] | 0.228 ± 0.044
COc1ccc(C(=O)NCc2ccc(OCCN(C)C)cc2)cc1OC [Itopride] | 0.268 ± 0.025
Cn1cnc([N+](=O)[O-])c1Sc1ncnc2[nH]cnc12 [Azathioprine] | 0.226 ± 0.019
